# Assay outcomes: PubChem BioAssay, Broad Institute
# Sampled rows, rich in hits. Any-hit rate of the full collection: about 3.9%.
# HSF-1 act – HSF-1 activators, primary screen, NIH3T3-HGL cells, MG132 stress, luminescence, single point | NIH3T3-HGL HSF-1 luciferase reporter, 8 h; 100% = twice DMSO control signal | activation, % at 9 µM | 300,000 compounds, 1.7% hits | AID 504408, 2011;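 active means mean replicate activation of at least 50% with a set share of replicates each reaching 50%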;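 further: 0% = median of the neutral control wells and 100% = twice that signal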
# Wnt bcat act – Wnt/beta-catenin pathway activators, primary screen, cell-based, plate reader, single point | 300,000 compounds, 1.2% hits | Wnt/beta-catenin reporter cell assay, activator | activation, % at 9.35 µM; in the data active means activation above about 30%, passing the limit was not always enough;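 further: 0% = neutral control wells and 100% = positive control wells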
# MITF TRPM1 HTS – activators of MITF-driven TRPM1 promoter reporter, primary screen, cell-based, SK-MEL-5, luciferase, single point | activation, % at 12.5 µM | AID 588334, 2011 | SK-MEL-5 TRPM1-promoter luciferase, 24 h; % of positive control, neutral wells = 0 | 300,000 compounds, 0.75% hits;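 active means mean activation of at least 80% with every replicate also reaching 80%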;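 further: 0% = neutral control wells and 100% = parthenolide positive control wells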
# HSF1 inh – HSF1 inhibitors in luciferase reporter cells, primary screen, cell-based, NIH3T3, luminescence | 300,000 compounds, 0.77% hits | activity change, negative = inhibition, % at 7.5 µM (by protocol) | NIH3T3-HGL HSE-luciferase, MG132-induced, luminescence 8 h; stronger effect = lower value;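 active means more than half of replicate wells show activity change below -50%, luminescence cut by over half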;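 further: luciferase reports HSF-1 transcriptional activity via heat shock element; 0% = median of DMSO wells and -100% = zero luminescence signal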
# esBAF inh – Bmi1 luciferase reporter increase in mESCs, primary screen, esBAF inhibitor project, mouse ES cells, Bmi1 luciferase knock-in, single point; 24 h; 100% = twice the neutral-well signal; AID 602393, 2012; 350,000 compounds, 2% hits; reporter increase, % at 12.5 µM; in the data active means activation above about 40%;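 further: 0% = median of the plate's neutral control wells and 100% = double that signal; a rise in the Bmi1 reporter signal indicates esBAF inhibition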
# Active calls of the source: *; ? = inconclusive; nt = no result given.
SMILES,HSF-1 act,Wnt bcat act,MITF TRPM1 HTS,HSF1 inh,esBAF inh
O=C(Cc1ccccc1)Nc1nc2ccccc2s1,-58,8,?,?,50*
C[C@H](CO)N1C[C@H](C)[C@@H](CN(C)C)Oc2ccc(NC(=O)c3ccncc3)cc2C1=O,nt,nt,nt,nt,2
COc1ccc(C(=O)N(Cc2ccco2)Cc2cc3cc(C)ccc3[nH]c2=O)cc1OC,13,nt,3,-2,10
Cc1ccc(/C=N/Nc2cccc(C(=O)O)c2)s1,-43,nt,-48,-32,nt
O=C(CNC(=O)c1ccco1)N=Nc1c(O)[nH]c2ccc(Br)cc12,10,-1,5,-4,5
O=C(C[n+]1ccc(C(=O)N/N=C/c2ccc(OCc3ccccc3)cc2)cc1)c1ccccc1,4,15,134*,8,13
CCOC(=O)c1oc2nc3c(cc2c1N)COC(C)(C)C3,-7,49*,59,2,4
CCN(CC)c1ccc(/C=C2/C(=O)N(c3ccc([N+](=O)[O-])cc3)N=C2N2CCOCC2)cc1,92*,nt,nt,41,nt
O=C(NC1C(=O)NNC1c1ccccc1)c1ccccc1 (configuration not stated),168*,nt,24,116,nt
Nc1ccccc1Nc1ccc([N+](=O)[O-])cc1[N+](=O)[O-],60*,-5,4,18,nt
c1cncc(-c2nnc(-c3ccco3)o2)c1,-12,nt,25,3,18
O=C(O)c1cccc(NC(=S)NC(=O)c2ccc(-c3ccccc3)cc2)c1,-67,12,-1,-58*,nt
COc1ccc(NC(=O)N[C@H]2CC[C@@H](CCNC(=O)Cc3ccncc3)O[C@H]2CO)cc1,nt,nt,nt,nt,-2
Cc1ccc(-c2cc(C(=O)Nc3cc(C)ccc3O)no2)cc1,41,-3,nt,26,33
CCCOc1ccc(/C=N/Nc2cccc([N+](=O)[O-])c2)c(O)c1,6,nt,84*,17,nt
COc1ccc(C#Cc2cnc3c(c2)C(=O)N([C@H](C)CO)C[C@H](C)[C@H](CN(C)Cc2ccncc2)O3)cc1OC,nt,nt,nt,nt,0
CCc1sc(C(=O)Nc2nc(-c3ccccn3)cs2)cc1C,nt,nt,-16,nt,nt
O=C(Nc1ccc2c(c1)OCO2)c1cc(Cl)ccn1,nt,-1,57,nt,44*
C[C@@H]1CN([C@H](C)CO)C(=O)c2cccc(NS(=O)(=O)c3cccs3)c2O[C@H]1CN(C)CC1CC1,nt,nt,nt,nt,0
COCC(=O)Nc1ccc2c(c1)[C@@H]1C[C@H](CC(=O)N3CCc4ccccc4C3)O[C@@H](CO)[C@@H]1O2,nt,nt,nt,nt,-4
COCC(=O)Nc1ccc2c(c1)C(=O)N(C)C[C@H](OC)[C@@H](C)CN(Cc1ccccn1)[C@@H](C)CO2,nt,nt,nt,nt,-15
CCn1cnc2cc(NCc3ccc(Cl)cc3)ccc21,49,34*,61,14,55*
Brc1ccc2oc3c(N4CCOCC4)ncnc3c2c1,8,7,9,7,48*
COc1cc2sc3cc(NCc4ccc5c(c4)OCO5)ccc3c(=O)c2cc1OC,nt,15,49,nt,36
COc1ccc(CCCNC(=O)C2CCC(=O)N(Cc3ccccc3F)C2)cc1 (configuration not stated),-6,9,38,3,11
SMILES,HSF-1 act,Wnt bcat act,MITF TRPM1 HTS,HSF1 inh,esBAF inh
Cc1cc(NC(=O)c2n[nH]c(=O)c3ccccc23)ccc1Br,34,21,nt,4,nt
COc1cc(C2Nc3cc(Cl)c(S(N)(=O)=O)cc3S(=O)(=O)N2)cc(OC)c1OC (configuration not stated),24,nt,-8,6,-1
COCC(C)NC(=O)/C(=C/c1ccccc1)c1ccccc1 (configuration not stated),60*,5,-5,21,-1
NC(=O)c1c(NC(=O)C2COc3ccccc3O2)sc2c1CCN(Cc1ccccc1)C2 (configuration not stated),-21,-1,9,?,9
CCCN1C=CC(=C2C(=O)c3ccccc3C2=O)C=C1,-85,nt,-104,-83*,-83
C/C(=N\Nc1ccc([N+](=O)[O-])cc1)c1ccc(N)cc1,-7,9,76,2,-5
Nc1nc(CCl)nc(Nc2ccc3ccccc3c2)n1,111*,-1,-15,80,nt
Clc1ccc(-n2nnc(-c3cccnc3Cl)n2)cn1,41,41*,126*,15,52*
C[C@@H]1CCCCO[C@@H](CN(C)C(=O)c2ccncc2)[C@H](C)CN([C@@H](C)CO)C(=O)c2cc(NC(=O)c3ccccc3)ccc2O1,nt,nt,nt,nt,3
Cc1cc(C(=O)Nc2ccc3c(c2)C(=O)N(C)[C@H]2CC[C@@H](CC(=O)N[C@@H](C)c4ccccc4)O[C@@H]2CO3)no1,nt,nt,nt,nt,2
CCN(CC)S(=O)(=O)c1cc([N+](=O)[O-])ccc1NNC(=O)Nc1ccc(F)cc1,3,nt,nt,3,-2
CC(O)(c1ccccc1)c1nc(-c2ccc(Cl)cc2)cs1 (configuration not stated),nt,0,nt,nt,5
COc1ccc(-c2csc3nc(-c4ccccc4F)oc(=O)c23)cc1,78*,0,nt,63,13
Cc1ncoc1C(=O)Nc1ccc2c(c1)OCCO2,-20,nt,-12,-23,-30
Cc1cc(C(=O)CN2C(=O)NC3(CCCCC3)C2=O)c(C)n1C,-23,5,29,-8,14
C[C@@H]1CN([C@@H](C)CO)C(=O)Cc2cc(NC(=O)Cc3cn(C)c4ccccc34)ccc2O[C@@H]1CN(C)Cc1ccncc1,nt,nt,nt,nt,6
O=S(=O)(N/N=C1/CC(c2ccccc2)Oc2ccccc21)c1ccc(Br)cc1 (configuration not stated),10,nt,nt,5,4
C[C@H]1CN([C@@H](C)CO)C(=O)c2cc(NC(=O)NC3CCCCC3)ccc2O[C@@H]1CN(C)C(=O)Nc1ccccc1,nt,nt,nt,nt,-8
CCSc1nnc(Nc2ccccc2)s1,34,5,69,22,58*
CCOC(=S)SCC(=O)Nc1nc(C)c(C)s1,236*,-1,11,164,-3
NNC(=O)CNC(=O)CNS(=O)(=O)c1ccccc1,-83,-7,-3,-78*,nt
COc1cccc2cc(-c3ccccc3)c(=O)oc12,62*,35*,62,27,32*
CC(=O)Nc1ccccc1C(=O)C(=O)Nc1ccc(F)c(Cl)c1,-8,2,nt,1,56*
Cc1ccc(CNc2cccnc2)cc1,-24,0,47,-7,58*
Nc1nc(CSc2nc3ccccc3s2)nc(Nc2ccccc2)n1,58*,nt,nt,31,nt
CCC1=[N+](CC(=O)c2ccc(C)cc2)CCn2cccc21,51*,6,56,32,43*
O=C(O)c1ccc(N2C(=O)CC(N3CCN(c4cccc(C(F)(F)F)c4)CC3)C2=O)cc1 (configuration not stated),-65,0,12,-56*,-6
